Sampled rows, rich in hits. Any-hit rate of the full collection: about 2.8%.
TRPM1 prom inh: inhibitors of MITF-driven TRPM1 promoter in melanoma cells; SK-MEL-5 TRPM1 promoter luciferase, 24 h; inhibition, % at 12.5 µM; 330,000 compounds, 0.83% hits; AID 488899;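 active = mean inhibition across replicates of 60% or more, whatever share of single replicates reaches that level; inconclusive = some that reach 60%, reason not given; inactive = mean inhibition across replicates below 60%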
CF NFkB inh: cystic fibrosis NF-kB activation inhibition. 360,000 compounds, 0.86% hits. KKLEB NF-kB-GFP reporter, PAF-induced, GFP fluorescence overnight. AID 588850. inhibition, % at 5 µM;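 active = at least 50% inhibition at 5 µM, scaled per plate between neutral and stimulator controls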;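 note: PAF is a Pseudomonas aeruginosa culture filtrate used as stimulus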
KKLEB cytotox: counter-screen for CF NF-kB inhibitors: cytotoxicity | AID 602141 | activity change (cytotoxicity), % at 5 µM | 360,000 compounds, 0.36% hits | KKLEB CF airway cells viability, ATPlite luminescence, overnight; active compounds read low; cells stimulated with P. aeruginosa culture filtrate;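 active = corrected activity change at or below -50% at 5 µM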
HIF-2a block: HIF-2a inhibition | 786-0 RCC cells HIF-2a reporter, luciferase luminescence, overnight | inhibition, % at 18.8 µM | 360,000 compounds, 0.72% hits | AID 624352;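 active = inhibition of the luminescence signal of 40% or more relative to plate controls, in a single-dose primary screen at 18.75 µM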
Peg3 prom inh-1: Peg3 promoter activity inhibition; HeLa PEG-Prom luciferase reporter, luminescence, overnight; inhibition, % at 20 µM; 360,000 compounds, 1.7% hits; AID 588405;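 active = inhibition of at least 50% at 20 µM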
Shn3 inh set2: reduces Shn3 3'UTR luciferase signal in osteoblasts | Clone20 osteoblast Shn3 3'UTR firefly luciferase, 24 h | inhibition, % at 12.5 µM | 360,000 compounds, 0.52% hits | AID 588674;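 active = mean inhibition of at least 75% with every replicate also reaching 75%; inconclusive = mean inhibition at least 75% but some replicate below; inactive = mean inhibition below 75%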
Peg3 prom inh-2: Peg3 promoter inhibition confirmation; shares compounds with Peg3 prom inh-1; HeLa PEG-Prom luciferase reporter, luminescence, overnight; inhibition, % at 20 µM; 1,300 compounds, 84% hits; AID 602417;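 active = at 20 µM dose, 40% or more inhibition averaged across four replicates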
CF NFkB inh conf: confirmation of cystic fibrosis induced NF-kB inhibitors; shares compounds with CF NFkB inh; KKLEB CF airway cells, PAF-induced NF-kB-GFP fluorescence, overnight; inhibition, % at 5 µM; 1,300 compounds, 64% hits; AID 602472; in the data active = inhibition above about 40%;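 note: stimulus PAF is a Pseudomonas aeruginosa filtrate and not platelet activating factor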
Mdm2-MdmX confirm: Mdm2/MdmX (human) interaction inhibition, confirmed | shares compounds with HIF-2a block | SaOS-2 split-luciferase Mdm2/MdmX complementation, luminescence | inhibition, % at 8 µM | 740 compounds, 99% hits | AID 504601;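 active = mean inhibition of the luminescence signal across two replicates at or above 26 percent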
Target sequence (O15151 whole entry, looked up): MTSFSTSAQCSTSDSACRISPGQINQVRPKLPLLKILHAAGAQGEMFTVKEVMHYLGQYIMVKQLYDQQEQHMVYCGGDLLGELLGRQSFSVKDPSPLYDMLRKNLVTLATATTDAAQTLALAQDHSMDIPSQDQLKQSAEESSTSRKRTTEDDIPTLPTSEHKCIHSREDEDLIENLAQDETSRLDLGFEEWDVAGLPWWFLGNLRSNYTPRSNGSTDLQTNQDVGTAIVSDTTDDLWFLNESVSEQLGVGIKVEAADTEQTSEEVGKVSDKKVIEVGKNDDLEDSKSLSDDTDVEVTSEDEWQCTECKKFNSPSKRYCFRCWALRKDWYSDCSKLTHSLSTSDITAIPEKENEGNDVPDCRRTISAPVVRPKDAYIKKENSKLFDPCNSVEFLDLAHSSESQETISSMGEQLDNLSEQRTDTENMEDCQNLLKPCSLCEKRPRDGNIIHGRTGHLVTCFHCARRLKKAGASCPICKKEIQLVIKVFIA
Target sequence (Q00987 whole entry, looked up): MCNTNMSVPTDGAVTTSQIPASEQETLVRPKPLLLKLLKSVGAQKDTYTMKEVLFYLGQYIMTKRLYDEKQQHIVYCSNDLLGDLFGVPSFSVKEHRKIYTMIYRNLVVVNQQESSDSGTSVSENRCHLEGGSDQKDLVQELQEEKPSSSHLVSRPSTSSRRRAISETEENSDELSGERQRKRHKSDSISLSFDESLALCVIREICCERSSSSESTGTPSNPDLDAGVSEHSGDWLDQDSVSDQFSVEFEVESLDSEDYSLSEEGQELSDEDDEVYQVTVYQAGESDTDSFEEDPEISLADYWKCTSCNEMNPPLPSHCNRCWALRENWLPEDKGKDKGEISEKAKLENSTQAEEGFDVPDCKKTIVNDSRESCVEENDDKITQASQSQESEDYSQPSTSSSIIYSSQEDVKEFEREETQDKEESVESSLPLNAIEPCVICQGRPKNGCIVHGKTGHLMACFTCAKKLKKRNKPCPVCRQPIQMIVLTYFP
HIF-2a conf: HIF-2a inhibition, single concentration confirmation. shares compounds with HIF-2a block. 786-0 RCC cells, HIF-2a luciferase reporter luminescence, overnight. inhibition, % at 18.8 µM. 1,800 compounds, 56% hits;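 active = mean inhibition across four replicates of at least 40 percent at the single tested concentration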
HIF-1a counter: inhibits HIF-1a reporter, a counter-screen for HIF-2a inhibitors; shares compounds with HIF-2a block; MiaPaCa-2 HIF-1a luciferase reporter, desferoxamine, overnight; inhibition, % at 18.8 µM; 1,800 compounds, 72% hits; AID 651589;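 active = mean inhibition of the reporter signal across four replicates at the single tested dose of 50% or more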
A number is an active result; 0 = inactive; ? = inconclusive; - = no result given.

SMILES | TRPM1 prom inh | CF NFkB inh | KKLEB cytotox | HIF-2a block | Peg3 prom inh-1 | Shn3 inh set2 | Peg3 prom inh-2 | Mdm2-MdmX confirm | HIF-2a conf | HIF-1a counter | others
Cn1nnnc1Sc1ncnc2scc(-c3ccc4c(c3)OCO4)c12 | 0 | 0 | 0 | 62.8 | 75.5 | 0 | 77.5 | - | 0 | 77.5
O=C(/C=C/c1ccccc1)Nc1cc(NC(=O)/C=C/c2ccccc2)cc(C(=O)O)c1 | 0 | 0 | 0 | 0 | 0 | 0 | - | - | - | -
CCCC(=O)NC(c1ccc(Cl)cc1)c1ccc2cccnc2c1O (stereo not drawn) | 74.7 | 0 | 0 | 0 | 57.4 | 0 | 64.7 | 92.2 | - | -
CCCC(=O)NC(c1ccc(C)cc1)c1ccc2cccnc2c1O (stereo not drawn) | - | 0 | 0 | 0 | 63.0 | 0 | 66.8 | 89.2 | - | -
O=C(COC(=O)CNS(=O)(=O)c1cccc(Br)c1)NC(=O)Nc1ccc2c(c1)OCCO2 | 0 | 0 | 0 | 0 | 0 | 0 | - | - | - | -
COc1ccc(NC(=O)C2c3ccccc3OCC(=O)N2Cc2ccco2)cc1 (stereo not drawn) | - | - | - | 0 | - | - | - | - | - | -
Cc1nc2cc(-c3ccccc3)sc2c(=O)n1N | 89.5 | 0 | 0 | 75.2 | 90.2 | 0 | 79.5 | - | 88.2 | 76.8
CN(C)C(=O)CSc1ncnc2scc(-c3ccccc3)c12 | 0 | 0 | 0 | 0 | 0 | 0 | - | - | - | -
Cc1cc(C)c2c(=O)[nH]c(=O)n(Cc3ccccc3)c2n1 | 0 | 0 | 0 | 0 | 0 | 0 | - | - | - | -
COc1ccc(-c2nsc3c(N4CCCCC4C)ncnc23)cc1 (stereo not drawn) | 86.0 | 0 | 0 | 83.7 | 97.1 | 0 | 84.9 | - | 92.2 | 102.5
O=C(/C=C/c1ccc(F)cc1)NC(=S)N1CCCCC1c1cccnc1 (stereo not drawn) | 0 | 0 | 0 | 0 | 0 | 0 | - | - | - | -
COc1ccc(-c2cnc3c(NC=O)cc(-c4ccccc4)cn23)cc1OC | - | 0 | 0 | 0 | 0 | 0 | - | - | - | -
Nc1ccc2c(c1)OC1(CCCC1)O2 | 61.9 | 0 | 0 | 51.8 | 77.3 | 0 | 55.6 | 31.3 | 0 | 78.7
O=C(CC1C(=O)NCCN1C1CCCC1)NCc1cccc(OC(F)(F)F)c1 (stereo not drawn) | 0 | 0 | 0 | 0 | 0 | 0 | - | - | - | -
Cc1ccc(N(Cc2cc(=O)[nH]c3ccccc23)C(=O)CCl)c(C)c1 | ? | 0 | 0 | 0 | 71.4 | 0 | 76.4 | 101.0 | - | -
CC(=O)C1C(c2cccc(F)c2)c2c(n[nH]c2C)CC1(C)O (stereo not drawn) | 0 | 0 | 0 | 0 | 0 | 0 | - | - | - | -
CCC(C)Sc1cc(-c2nc3cc(C)ccn3c2NC2CCCCC2)ccc1OC (stereo not drawn) | 0 | 0 | 0 | 0 | 0 | 0 | - | - | - | -
CC(=O)c1cccc(-c2csc3ncnc(Sc4nnnn4C)c23)c1 | - | 71.1 | 0 | 49.4 | 87.5 | 95.2 | 85.2 | - | 44.3 | 98.7 | CF NFkB inh conf=0
C#CCOCCOCCOCCNc1nc(N2CCOCC2)nc(N2CCN(C(=O)CCCCCCCCCCNC(=O)[C@@H](CCSC)n3cc(CCO)nn3)CC2)n1 | 0 | 0 | 0 | 0 | 0 | 0 | - | - | - | -
CC1=CC2C(C(O)CC3(C)C2CC(C)C32OCOC23COCO3)C2(C)C/C(=C\O)C(=O)C=C12 (stereo not drawn) | 79.7 | 95.7 | -95.2 | 95.1 | 101.5 | 87.5 | 96.7 | - | 52.5 | 107.8
Cc1cnc(NC(=O)c2ccc3c(c2)OCCO3)s1 | 81.7 | 0 | -58.0 | 77.3 | 87.1 | 0 | 80.7 | - | 90.2 | 80.1
CC(C)(C)C(=O)Nc1cc2nn(-c3ccccc3)nc2cc1Cl | 84.7 | 0 | -93.9 | 75.0 | 62.4 | 0 | 85.9 | - | 91.0 | 94.6
Nc1cc2c3c(cccc3c1)C(=O)N(CCN1CCCC1)C2=O | 90.0 | 0 | 0 | 54.2 | 106.8 | 0 | 95.4 | - | 0 | 102.3
CCCCC(=O)NC(c1ccccc1OC)c1ccc2cccnc2c1O (stereo not drawn) | 78.1 | 0 | 0 | 0 | 62.5 | 93.9 | 68.6 | 87.0 | - | -
CO/N=C(\Cn1ncc(N2CCCC2)c(Br)c1=O)c1ccc(Cl)cc1 | 0 | 0 | 0 | 0 | 0 | 0 | - | - | - | -
SMILES | TRPM1 prom inh | CF NFkB inh | KKLEB cytotox | HIF-2a block | Peg3 prom inh-1 | Shn3 inh set2 | Peg3 prom inh-2 | Mdm2-MdmX confirm | HIF-2a conf | HIF-1a counter | others
N#CC(C#N)=C1C=CC=CN1/C(=C\c1ccco1)C(=O)c1ccc(Br)cc1 | 85.2 | 79.4 | 0 | 92.4 | 110.5 | 89.6 | 97.6 | - | 97.7 | 104.8 | CF NFkB inh conf=0
COc1ccc(-c2cc3nc(C)n(N)c(=O)c3s2)cc1 | 78.8 | 0 | 0 | 86.8 | 95.2 | 88.6 | 94.9 | 95.2 | - | -
CC(=O)NC(c1ccc(Cl)cc1Cl)c1ccc2cccnc2c1O (stereo not drawn) | 0 | 0 | 0 | 0 | 56.2 | 89.3 | 59.0 | 86.0 | - | -
Cc1nc(SCC(=O)Nc2nc3ccccc3s2)c(C#N)c(C)c1C | 95.9 | 0 | 0 | 89.0 | 92.8 | ? | 90.1 | 101.2 | 94.8 | 104.8
O=c1cc(-c2ccccc2)oc2ccc(Cl)cc12 | 0 | 0 | 0 | 0 | 0 | 0 | - | - | - | -
CCc1cc(C(=O)c2ccc(C)cc2)c(NC(=O)CCl)s1 | 0 | 0 | 0 | 0 | 0 | 0 | - | - | - | -
Cc1ccc(S(=O)(=O)NC(CC(C)C)C(=O)NCC(c2ccco2)N2CCCCC2)cc1 (stereo not drawn) | 0 | 0 | 0 | 80.0 | 74.7 | 0 | 85.1 | - | 87.8 | 93.1
CN(C(=O)OC(C)(C)C)c1ccc(-c2nc3ccccc3s2)cc1 | 94.4 | 0 | -80.9 | 87.9 | 90.4 | 0 | 92.5 | - | 95.3 | 99.4
CCOC(=O)CC[C@H](NC(=O)Cn1cnc(C(=O)Nc2ccc(C)c(C)c2)n1)C(=O)OCC | 0 | 0 | 0 | 0 | 0 | 0 | - | - | - | -
CC(=O)c1ccc(N2CCN(C(=O)C3CCN(S(=O)(=O)c4cccs4)CC3)CC2)cc1 | 0 | 0 | 0 | 0 | 0 | 0 | - | - | - | -
O=C1c2cccc3cc([N+](=O)[O-])cc(c23)C(=O)N1CCN1CCCC1 | 84.1 | 0 | 0 | 0 | 112.4 | 94.3 | 98.7 | 101.0 | - | -
COc1ccccc1OC(C)C(=O)N(Cc1ccco1)C1CCS(=O)(=O)C1 (stereo not drawn) | - | 0 | 0 | 0 | 0 | 0 | - | - | - | -
CCOC(=O)c1c(SCCN2CCCCC2)n(-c2ccccc2)c(=S)n(-c2ccccc2)c1=O | 99.2 | 0 | 0 | 87.4 | 108.1 | 0 | 99.0 | - | 67.7 | 100.6
Cc1ccc2nc(-c3ccc4c(c3)OCCO4)cn2c1 | 84.1 | 0 | -85.2 | 80.1 | 90.8 | 0 | 93.4 | 93.5 | - | -
Cc1nc2ccc(N)cc2s1 | 0 | 0 | 0 | 0 | 0 | 0 | - | - | - | -

Assay outcomes (PubChem)
